# The whole screen tested about 52,000 compounds, of which about 4,300 (8.3%) were called active. The list comes from a sample in which actives are over-represented; it also holds similar structures and randomly drawn compounds. Values without a mark were called inactive. No stated cut-off is given here; in the data, active means survival mostly below about 52% (no sharp cut-off); inactive means mostly above about 56%.
# Test system: DeltatarO mutant
# Assay: growth inhibition of S. aureus wild type versus tarO mutant, primary screen, teichoic acid synthesis inhibitors, RN4220, OD600 (AID 463173)
# Conditions: OD600, 18 h, active compounds read low, screened at 18.75 µg/mL (by protocol)
row,SMILES,survival
1,O=C(NC1CCCCCC1)c1cc2c(Cl)nc3ccccc3c2s1,116%
2,Cc1cccc(OCC(=O)Nc2ccc(C(=O)OCc3cc(=O)n4nc(C5CC5)sc4n3)cc2)c1,-2% (active)
3,Cc1cn2c(=O)cc(COC(=O)c3cccc(NC(=O)COc4ccccc4C)c3)nc2s1,85%
4,COc1ccc(Br)cc1CNC(=O)c1cc(=O)[nH]c2ccc(S(=O)(=O)N3CCCCC3C)cc12 (centres undefined),82%
5,Cc1ccccc1CNC(=O)C(=O)NCC(c1ccco1)S(=O)(=O)c1cccs1 (centres undefined),70%
6,COc1cc2ccccc2cc1C(=O)Nc1cccc(-c2nc3ccccc3o2)c1,7% (active)
7,COc1ccc(-c2coc3c2c(C)cc2oc(=O)cc(C)c23)cc1,82%
8,Cc1cc(Nc2cccc(C(F)(F)F)c2)nc2ccc(NC(=O)c3ccc(=O)[nH]c3)cc12,37% (active)
9,CCc1ccc(NC(=O)N2CC=C(c3c[nH]c4ccccc34)CC2)cc1,39% (active)
10,COc1ccc(CNCCSc2nnnn2-c2ccccc2)c(OC)c1,49%
11,COc1cccc(CNC(=O)c2ccc(-c3nc(CS(=O)(=O)c4ccccc4)c(C)o3)cc2)c1,72%
12,CCc1ccccc1NC(=O)CC(c1ccc(F)cc1)N1Cc2ccccc2C1=O (centres undefined),117%
13,CCN1c2ccccc2-n2cccc2C12CCN(C(=O)Nc1ccccc1Br)CC2,91%
14,Cc1cc(C)c2oc(C(=O)Nc3nc4ccc(Cl)cc4s3)cc(=O)c2c1,61%
15,N#C/C(=C\c1ccc(-c2cccc(Cl)c2)o1)C(N)=O,99%
16,Cc1cccc2c1-c1sc(C(=O)N3CCN(c4cccc(Cl)c4)CC3)cc1CO2,66%
17,COC(=O)CC1Oc2ccccc2-n2cc(-c3ccc(Cl)cc3)nc21 (centres undefined),69%
18,COc1ccc(-c2nn(-c3cccc(F)c3)c3c2cnc2cc(OC)c(OC)cc23)cc1,67%
19,CCOc1ccccc1NC(=O)CSc1nc2c(oc3ccccc32)c(=O)n1-c1ccc(C)c(C)c1,88%
20,CCN1CCN(c2c(S(=O)(=O)c3ccccc3)cnc3ccc(Cl)cc23)CC1,124%
21,COc1cccc(N2CCN(C(=O)C(CCSC)NS(=O)(=O)c3ccc4c(c3)oc(=O)n4C)CC2)c1 (centres undefined),106%
22,COc1ccc(C2CC(=O)c3cc(-c4nc(-c5ccc(C)cc5)cs4)c(=O)[nH]c3C2)cc1 (centres undefined),76%
23,Cc1ccc(S(=O)(=O)NCCc2nnc3ccc(SCc4ccc(F)cc4)nn23)cc1,112%
24,Cc1ccc(O)c(-c2n[nH]c3c2C(c2ccccc2F)N(Cc2ccco2)C3=O)c1 (centres undefined),8% (active)

row,SMILES,survival
1,COc1ccccc1NC(=O)N(Cc1cc2c(C)ccc(C)c2[nH]c1=O)CC1CCCO1 (centres undefined),94%
2,COc1cc(CNc2ccc3[nH]c(=O)[nH]c3c2)cc(Cl)c1OCc1ccc(F)cc1,76%
3,O=C(Nc1sc2c(c1C(=O)NCC1CCCO1)CCCC2)c1cc(=O)c2ccccc2o1 (centres undefined),50%
4,CN(C)c1ccc(/C=C/C=c2\sc3nc4ccccc4n3c2=O)cc1,102%
5,CC1CCN(S(=O)(=O)c2ccc3c(ccc(=O)n3CC(=O)Nc3ccc(C(C)C)cc3)c2)CC1,0% (active)
6,Cn1c(NCCN)nc2c1c(=O)n(Cc1ccccc1)c(=O)n2C,50%
7,CC1CCC(NC(=O)CCc2cn(Cc3ccccc3Cl)c3ccccc23)CC1 (centres undefined),51% (active)
8,Cc1ccc(-n2c(C)nc3c(cnn3-c3ccccc3C)c2=O)cc1F,120%
9,CCCCCOc1ccc(NC(=O)Cc2csc(C)n2)cc1,44%
10,O=c1cc(-c2ccc(F)cc2)nc(SCc2nc(-c3ccccc3Cl)no2)[nH]1,117%
11,CCCSCCCNC(=O)c1cc2n(n1)CCCN(Cc1ccc(C)cc1)C2=O,89%
12,CCOc1cc(C(=O)Nc2ccc3oc(-c4ccc(CC)cc4)nc3c2)cc(OCC)c1OCC,41% (active)
13,Cc1cccc(C)c1NC(=O)C(c1ccccc1)N(Cc1ccco1)C(=O)Cn1nnc2ccccc21 (centres undefined),74%
14,COC(=O)c1c(NC(=O)COc2cc(C)c(Cl)c(C)c2)sc2c1CCCC2,147%
15,Cc1cc(C)c(C#N)c(SCc2cccnc2)n1,53%
16,CCc1ccc(-n2nnc(-c3nsc(NC(=O)c4ccccc4Cl)n3)c2C)cc1,15% (active)
17,CCOC(=O)c1c(-c2cccs2)csc1NC(=O)C(F)(F)F,70%
18,Cc1ccc(NC(=O)c2nc(S(=O)(=O)Cc3cccc(C)c3)ncc2Cl)cc1,-3% (active)
19,COc1ccc(C(=O)NCc2ccc3c(c2)CCN3C(=O)c2ccncc2)cc1,88%
20,Cc1cccc(-n2c3nc(=O)n(C)c(=O)c-3cc3ccc(Cl)cc32)c1C,81%
21,COc1ccc(-c2nc3sc(CCNC(=O)c4cc(OC)c(OC)c(OC)c4)c(C)n3n2)cc1,83%
22,COc1cccc(CNC(=O)Cn2nc(N3CCN(c4ccccc4OC)CC3)ccc2=O)c1,86%
23,O=C(CN1C(=O)COc2ccc(S(=O)(=O)N3CCOCC3)cc21)N1CCN(c2ccc(Cl)cc2)CC1,92%
24,CCn1cc(C(=O)OCC(=O)Nc2ccc(C)c(Cl)c2)c(=O)c2ccc(C)nc21,63% (active)

row,SMILES,survival
1,CC(C)CCn1c(/C=C/c2ccccc2)nc2ccccc21,-1% (active)
2,Cc1cccc(-n2ncc3c(NC4CCCC4)ncnc32)c1,69%
3,COc1ccc(NC(=O)c2ccc3c(c2)CCN3S(=O)(=O)c2ccccc2)cc1,92%
4,Cc1cc2[nH]c(=O)c(=O)[nH]c2cc1S(=O)(=O)NCc1ccc(F)cc1,112%
5,CCOc1ccc(N2CC(c3nc4ccccc4n3Cc3ccccc3F)CC2=O)cc1 (centres undefined),103%
6,COc1ccccc1NC(=O)C1=C(C)Nc2ncnn2C1c1ccccn1 (centres undefined),52%
7,O=S(=O)(c1ccccc1)c1nc(-c2cccc(Cl)c2)oc1NCc1ccccc1,83%
8,CCc1nn(C(C)C(=O)N2CCN(c3cccc(C(F)(F)F)c3)CC2)c(=O)c2cc3occc3n12 (centres undefined),73%
9,COc1ccc(CNC(=O)C2CCN(c3nnc(-n4c(C)ccc4C)s3)CC2)c(OC)c1,87%
10,CCOC(=O)c1cccc(NC(=O)CCn2c(=O)oc3ccccc32)c1,39% (active)
11,Cc1cccc(OCCCCn2c(C3CC(=O)N(c4ccccc4Cl)C3)nc3ccccc32)c1 (centres undefined),10% (active)
12,CCc1ccc(S(=O)(=O)Nc2cccc(-c3ccc(OC)nn3)c2)s1,76%
13,CN1CCN(C(=O)c2cnn(-c3ccc(F)cc3F)c2C2CCN(C(=O)OC(C)(C)C)CC2)CC1,80%
14,CCCNS(=O)(=O)c1ccc2[nH]c(=O)[nH]c2c1,96%
15,CC(=O)N1c2c(cc(Br)cc2S(=O)(=O)NCc2ccccc2Cl)CC1C (centres undefined),46% (active)
16,NC(=O)CN(c1ccccc1)C1SC(=O)NC1=O (centres undefined),76%
17,Cc1ccc2oc(-c3ccc(C)c(NC(=O)c4ccc(C(C)(C)C)cc4)c3)nc2c1,136%
18,COc1ccc(N2CCN(C(=O)c3ccc4c(c3)N(Cc3ccc(F)cc3)C(=O)c3ccccc3S4=O)CC2)cc1 (centres undefined),116%
19,COc1ccc(CNC(=O)Cn2c(=O)cc(-c3ccccc3)c3c(C)nn(C)c32)cc1,67%
20,CCOc1ccc(-c2cn3c(n2)sc2cc(C(=O)NCCCc4ccccc4)ccc23)cc1,72%
21,O=C(NCCCN1CCN(c2ccc(F)cc2)CC1)c1cnn(-c2ccc(F)cc2)c1-n1cccc1,70%
22,Oc1c(C(c2ccccc2)N2CCN(c3cccc(Cl)c3)CC2)sc2nc(-c3ccco3)nn12 (centres undefined),74%
23,CCn1cc(C(=O)NCCc2ccccc2)c(=O)c2cc(S(=O)(=O)N3CCc4ccccc4C3)ccc21,67%
24,CC(=O)c1cccc(NC(=O)Cn2cnc3c2c(=O)n(C)c(=O)n3C)c1,44% (active)

row,SMILES,survival
1,COCCNc1cc(N2CCN(C3CCCCC3)CC2)c2noc3c2c1C(=O)c1ccccc1-3,57%
2,O=C(C1CCN(c2ncnc3c2nc2n3CCCCC2)CC1)N1CCN(c2ccccc2)CC1,72%
3,CC(C)n1c(=O)c2oc3ccccc3c2n(CC(=O)Nc2ccccc2Cl)c1=O,60%
4,COc1ccccc1CNC(=O)c1ccc2c(c1)N(Cc1cccc(C)c1)C(=O)c1ccccc1S2(=O)=O,87%
5,CC1=C(c2ccc(C)cc2)S(=O)(=O)NC1=NCCCN1CCN(c2ccccc2F)CC1,74%
6,Cc1ccc(OCc2nc3ccccc3n2Cc2ccccc2Cl)cc1,-8% (active)
7,Cc1ccc(C(=O)Nc2nnc(S(=O)(=O)N3CCCCCC3)s2)cc1,79%
8,Cc1nc(SCC(=O)N2c3ccccc3CCc3ccccc32)n[nH]1,102%
9,COc1ccc2c(c1)CC(C(=O)Nc1cc(OC)c(OC)c(OC)c1)CO2 (centres undefined),83%
10,COc1ccccc1CNC(=O)CSc1nc2nc(C)c(Cc3ccccc3Cl)c(C)n2n1,46% (active)
11,Cc1ccc(SCc2nc(-c3ccc(C(=O)NCc4ccccc4Cl)cc3)oc2C)cc1,84%
12,COc1ccc(Cl)cc1NC(=O)C1CCN(S(=O)(=O)c2ccc3c(c2)CC(C)N3C(C)=O)CC1 (centres undefined),92%
13,Cc1ccc(-c2nc3sccn3c2Nc2ccccc2C)cc1,48%
14,CCC(C)NC(=O)c1cc(-c2cccc(OC)c2)on1 (centres undefined),32% (active)
15,COc1ccc(OC)c(CCNC(=O)C2CCN(c3ncnc4c3nc3n4CCCCC3)CC2)c1,80%
16,COc1ccc(Nc2cc(C(=O)NCCCN3CCN(c4ccccc4F)CC3)c3ccccc3n2)c(OC)c1,48% (active)
17,Cc1ccc(Cl)cc1N1CCN(S(=O)(=O)c2ccc3[nH]c4c(c3c2)CCCC4)CC1,72%
18,COc1ccc(OCc2ccc(-c3nc(C#N)c(N4CCN(C)CC4)o3)o2)cc1,52%
19,COC(=O)c1ccc(Nc2cc(=O)[nH]c(=O)[nH]2)cc1,79%
20,CCOC(=O)CSc1nc2c(sc3ccccc32)c(=O)n1CCc1ccccc1,60%
21,Cc1ccccc1C(=O)Nc1cccc(C(=O)OCc2cc(=O)n3c(C)csc3n2)c1,87%
22,CCc1ccc(Cn2c(CNS(=O)(=O)c3ccc(C)c(C)c3)nc3cccnc32)cc1,81%

# Reference: PubChem BioAssay AID463173 (ICCB-Longwood Screening Facility, Harvard Medical School, 2010)
